For part of these data: Entries with a potency or affinity are not part of this list. Activity calls are given as the source filed them.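 Rule for the calls, unless noted: active = fitted half-maximal concentration within 10 nM to 100 µM, steepness 0.5 to 2, significant signal drop, low assay interference; inactive = the rest.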
Legend:
[1] = target: Cell division control protein 42 homolog (Homo sapiens) (UniProt P60953); test: activated mutant Cdc42 GTP-binding inhibitors, dose response, biochemical, multiplex bead flow cytometry, Bodipy-FL-GTP (AID 1333;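 active = fitted half-maximal concentration within the tested dose range, moderate curve steepness, a statistically real signal drop, and little compound fluorescence or tag-binding interference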)
[2] = target: Cell division control protein 42 homolog (Homo sapiens) (UniProt P60953); test: wildtype Cdc42 GTP-binding inhibitors, dose response, biochemical, multiplex bead flow cytometry, Bodipy-FL-GTP (AID 1334;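 active = fitted half-maximal concentration within the tested range, moderate curve steepness, significant signal drop, and little compound fluorescence or bead-linkage interference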); details: bead-based flow cytometry, Bodipy-FL-GTP binding to GST-Cdc42; at 100 µM (top of the series) unless noted
[3] = target: GTPase HRas (Homo sapiens) (UniProt P01112); test: inhibitors of GTP binding to wildtype Ras, dose response, biochemical, multiplex bead flow cytometry (AID 1335); details: bead-based flow cytometry, Bodipy-GTP binding to GST-Ras; at 100 µM (top of the series) unless noted
[4] = tested on: Ras-related protein Rab-7a (dog), GTP binding; test: Rab7 GTP binding inhibitors, potency, dose response, biochemical, wildtype, multiplex bead flow cytometry (AID 1336; call rule not given here)
[5] = target: Ras-related C3 botulinum toxin substrate 1 (Homo sapiens) (UniProt P63000); test: wildtype Rac1 GTP binding inhibitors, dose response, biochemical, multiplex bead flow cytometry (AID 1340;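 active = dose curve with midpoint inside tested range, moderate steepness, plateau gap beyond fit error, low compound glow and bead-link interference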); details: GST-Rac1 beads, Bodipy-FL-GTP binding; at 100 µM (top of the series) unless noted
[6] = target: GTPase HRas (Homo sapiens) (UniProt P01112); test: activated Ras mutant GTP binding inhibitors, dose response, biochemical, multiplex bead flow cytometry (AID 1341;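 active = dose-response curve with midpoint inside the tested range, moderate steepness, significant amplitude and little compound fluorescence or bead-attachment interference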;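 note: GST-tagged constitutively activated Ras mutant immobilized on beads and multiplexed with other GTPases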)

GTPase HRas (Homo sapiens), sequence (P01112 whole entry, looked up): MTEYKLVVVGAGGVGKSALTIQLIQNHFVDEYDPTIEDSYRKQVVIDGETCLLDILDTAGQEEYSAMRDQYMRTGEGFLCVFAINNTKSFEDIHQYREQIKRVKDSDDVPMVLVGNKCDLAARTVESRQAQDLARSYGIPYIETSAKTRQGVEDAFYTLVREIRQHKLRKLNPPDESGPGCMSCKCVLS
Cell division control protein 42 homolog (Homo sapiens), sequence (P60953 whole entry, looked up): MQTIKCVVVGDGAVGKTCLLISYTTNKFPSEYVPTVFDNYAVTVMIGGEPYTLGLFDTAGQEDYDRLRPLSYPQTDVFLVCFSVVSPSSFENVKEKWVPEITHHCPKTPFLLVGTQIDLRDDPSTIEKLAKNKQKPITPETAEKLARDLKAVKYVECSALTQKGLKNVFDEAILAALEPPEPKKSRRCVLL

| Compound | outcome [1] | fluorescence, percent of control (lower = inhibition) [2] | GTP binding, percent of control [3] | outcome [4] | GTP binding signal, raw median fluorescence (lower = inhibition) (MCF (arbitrary fluorescence units)) [5] | outcome [6] |
| --- | --- | --- | --- | --- | --- | --- |
| COC(=O)c1ccc(COc2ccccc2/C=N/Nc2cccc(C(=O)O)c2)cc1 | inactive | 52.1% | 100% | inactive | 274 | inactive |
| COc1ccccc1OCCSc1nc2ccccc2n1CC(=O)O | inactive | 62.3% | 87.1% | inactive | 33.6 | inactive |
| CCCCCN1CC(O)=C(c2ccccc2)C1=N | inactive | 82.3% | 158% | inactive | 179 | inactive |
| NC(=S)N=Nc1c(O)[nH]c2cc(F)c(F)cc12 | inactive | 29.7% | 63.2% | inactive | 155 | inactive |
| O=C(N/N=C/c1ccco1)c1ccc(C(=O)N/N=C/c2ccco2)o1 | inactive | 32.1% | 72.4% | inactive | 184 | inactive |
| C/C(=N\NC(=O)CC1N=C(Cc2ccccc2)NNC1=O)c1ccc(Cl)cc1Cl (stereo not given) | inactive | 90.1% | 160% | inactive | 175 | inactive |
| Nc1[nH]c(=S)nc2nc(-c3ccccc3)c(-c3ccccc3)nc12 | inactive | 33.9% | 81.4% | inactive | 198 | inactive |
| CN1CCc2nc3ccc(Cl)cc3c(-c3ccccc3Cl)c2C1 | inactive | 37.3% | 81.8% | inactive | 257 | inactive |
| CCOC(=O)Cn1nnnc1C(CC)N(Cc1ccccc1)Cc1cc2cc(C)ccc2[nH]c1=O (stereo not given) | inactive | 83.7% | 155% | inactive | 182 | inactive |
| C=CC#CC[N+]1(CC#Cc2ccccc2)CCOCC1 | inactive | 97.9% | 95.4% | inactive | 537 | inactive |
| CCOc1ccc(C2C(C(=O)O)CCC(=O)N2C2CCCCC2)cc1 (stereo not given) | inactive | 23% | 59.8% | inactive | 178 | inactive |
| CCN(CC)c1ccc(/C=c2\sc3nnc(-c4ccccc4Cl)n3c2=O)cc1 | inactive | 117% | 128% | inactive | 225 | inactive |
| COc1ccccc1OCCn1cc(C(=O)O)c2cccc(Cl)c21 | inactive | 53.4% | 199% | inactive | 56.2 | inactive |
| Cc1c(NS(=O)(=O)c2ccc3c(c2)Cc2ccccc2-3)c(=O)n(-c2ccccc2)n1C | inactive | 30.4% | 80% | inactive | 238 | inactive |
| Cc1sc2ncnc(N/N=C/c3ccc(O)cc3)c2c1C | inactive | 27.2% | 64.8% | inactive | 312 | inactive |
| O=S1(=O)N=C(N=Nc2c(O)[nH]c3ccccc23)c2ccccc21 | inactive | 27.7% | 62.5% | inactive | 129 | inactive |
| COc1ccccc1CNC(=O)c1c(N)n(CCCN2CCOCC2)c2nc3ccccc3nc12 | inactive | 44.4% | 89.9% | inactive | 214 | inactive |
| CC(C)(C)C(=O)c1sc2nc(-c3cccs3)cc(C(F)(F)F)c2c1N | inactive | 86.4% | 182% | inactive | 194 | inactive |
| COc1ccc(C(=O)Nc2cc(Cl)ccc2C(=O)O)cc1 | inactive | 30.8% | 75.6% | inactive | 272 | inactive |
| COc1c(C)cc(Br)cc1C(=O)O | inactive | 46.9% | 97% | inactive | 59.3 | inactive |

| Compound | outcome [1] | fluorescence, percent of control (lower = inhibition) [2] | GTP binding, percent of control [3] | outcome [4] | GTP binding signal, raw median fluorescence (lower = inhibition) (MCF (arbitrary fluorescence units)) [5] | outcome [6] |
| --- | --- | --- | --- | --- | --- | --- |
| C=CCn1c(-c2csc(-c3ccc(Cl)cc3)n2)n[nH]c1=S | inactive | 40.8% | 89.3% | inactive | 262 | inactive |
| COC(=O)c1c(N2C(=O)[C@H]3[C@@H](C2=O)[C@]2(C(=O)Nc4c(C)cc(C)cc42)N2CCC[C@@H]32)sc(C)c1C | inactive | 45.1% | 97.2% | inactive | 238 | inactive |
| NC(=S)Nc1cccc2cc3ccccc3cc12 | inactive | 75.3% | 120% | inactive | 137 | inactive |
| COc1ccc(-c2cc(=O)c(C(=O)c3ccc(C)cc3)n[nH]2)cc1 | inactive | 35.8% | 80.8% | inactive | 317 | inactive |
| COc1cc2[nH]c(=S)nc(NCCC(C)C)c2cc1OC | inactive | 29.1% | 55.6% | inactive | 123 | inactive |
| COc1ccc(OCC(=O)Nc2nonc2NC(=O)COc2ccc(OC)cc2)cc1 | inactive | 38.2% | 79.5% | inactive | 234 | inactive |
| O=C(COC(=O)C12CC3CC(CC(C3)C1)C2)Nc1nc2c(F)c(F)c(F)cc2s1 | inactive | 44.1% | 68.1% | inactive | 0 | inactive |
| COc1cccc(C2CC(c3ccccc3)=NN2S(=O)(=O)c2ccc(C)cc2)c1OC (stereo not given) | inactive | 93.3% | 141% | inactive | 311 | inactive |
| NC(=O)COC(=O)c1cccc2c1-c1ccccc1C2=O | inactive | 33.4% | 75% | inactive | 176 | inactive |
| COc1cccc(N=Nc2c(N)[nH]n3c(=O)c4c(nc23)CCCC4)c1 | inactive | 29.6% | 66.9% | inactive | 151 | inactive |
| O=C(CSc1ncnc2scc(-c3ccccc3)c12)N1CCN(Cc2ccc3c(c2)OCO3)CC1 | inactive | 45.2% | 63.6% | inactive | 196 | inactive |
| O=C(O)CSc1ccc2nnc(-c3cccnc3)n2n1 | inactive | 35.6% | 73.9% | inactive | 151 | inactive |
| Cc1nnc2ccc(-c3ccc(NC(=O)c4ccco4)cc3)nn12 | inactive | 69.8% | 109% | inactive | 215 | inactive |
| CCCCCCCCCCCC(=O)c1c(O)cccc1O | inactive | 28.4% | 79.8% | inactive | 241 | inactive |
| CCOc1cccc(-c2nn3c(-c4ccco4)nnc3s2)c1 | inactive | 32.7% | 71.3% | inactive | 164 | inactive |
| COc1ccc2oc(COc3ccccc3)c(C(=O)O)c2c1 | inactive | 59.6% | 87.3% | inactive | 29.6 | inactive |
| CCn1cc(C(=O)OCC(=O)c2cc(C)n(-c3cccc(C(F)(F)F)c3)c2C)c(=O)c2ccc(C)nc21 | inactive | 37.1% | 57.8% | inactive | 137 | inactive |
| CC(C)N(C(=O)Cn1cnc2cc([N+](=O)[O-])ccc2c1=O)C(C)C | inactive | 34.2% | 76.5% | inactive | 156 | inactive |
| O=c1c2ccccc2nc2c3ccccc3c(Cl)nn12 | inactive | 36.6% | 83.1% | inactive | 213 | inactive |
| Cc1ccc(OCCn2cc(C(=O)O)c3ccccc32)cc1 | inactive | 45.4% | 96.7% | inactive | 280 | inactive |

| Compound | outcome [1] | fluorescence, percent of control (lower = inhibition) [2] | GTP binding, percent of control [3] | outcome [4] | GTP binding signal, raw median fluorescence (lower = inhibition) (MCF (arbitrary fluorescence units)) [5] | outcome [6] |
| --- | --- | --- | --- | --- | --- | --- |
| COc1cccc(/C=N/Nc2nn3cnnc3c3ccccc23)c1O | inactive | 35.9% | 44.6% | inactive | 126 | inactive |
| O=C(C[n+]1cccc2ccccc21)c1ccc(NC(=O)c2ccccc2)cc1 | inactive | 75.8% | 123% | inactive | 332 | inactive |
| COc1ccc(CC(=O)c2ccccc2C(=O)O)cc1 | inactive | 153% | 143% | inactive | 368 | inactive |
| Cc1ccc(C(=O)O)c(OCCc2c(C)cccc2C)n1 | inactive | 64.4% | 224% | inactive | 57 | inactive |
| O=C(/C=C/c1ccccc1)NC(NC(=S)Nc1ccc(C(=O)O)cc1)C(Cl)(Cl)Cl (stereo not given) | inactive | 35.2% | 78.3% | inactive | 178 | inactive |
| C=CCNC(=O)c1cc2c(=O)n3cc(C)ccc3nc2nc1NCC1CCCO1 (stereo not given) | inactive | 51.6% | 58.6% | inactive | 226 | inactive |
| O=C(CSc1ncccc1C(=O)O)c1ccc2ccccc2c1 | inactive | 48.7% | 66.6% | inactive | 0 | inactive |
| Cc1ccc2nc(CSc3nc(C)cc(C)c3C#N)[nH]c2c1 | inactive | 35.3% | 77.6% | inactive | 242 | inactive |
| COc1ccc(C(=O)Nn2c(SCC(=O)c3ccccc3)nc3ccccc3c2=O)cc1 | inactive | 71.5% | 119% | inactive | 135 | inactive |
| O=C(O)c1cccc(-n2cccc2/C=C2/NC(=O)N(c3ccc(Cl)cc3)C2=O)c1 | inactive | 22.7% | 64.3% | inactive | 213 | inactive |
| O=C(CN1C(=O)S/C(=C/c2cccnc2)C1=O)N1CCOCC1 | inactive | 54.1% | 68.5% | inactive | 221 | inactive |
| O=C(CCc1nnc(-c2ccc3c(c2)OCO3)o1)N1CCC(c2ccc(F)cc2)C1 (stereo not given) | inactive | 36.1% | 88.1% | inactive | 303 | inactive |
| Cc1cccc(CNCc2sc(C(=O)O)cc2C)c1 | inactive | 54.2% | 77.2% | inactive | 31.9 | inactive |
| CCOC(=O)C1(Cc2cccc(F)c2)CCN(Cc2nc(CC)[nH]c2C)CC1 | inactive | 48.2% | 90.4% | inactive | 274 | inactive |
| O=C1/C(=C/c2ccc(N3CCOCC3)o2)SC(=Nc2ccccc2)N1CCc1c[nH]c2ccccc12 | inactive | 104% | 114% | inactive | 242 | inactive |
| Cn1nc([N+](=O)[O-])c(C(C#N)c2ccccn2)c(Cl)c1=O (stereo not given) | inactive | 24% | 74.7% | inactive | 201 | inactive |
| Cc1cc(C)n2nc(C(=O)N3CCCC(CNS(=O)(=O)c4cccs4)C3)cc2n1 (stereo not given) | inactive | 37.1% | 85.6% | inactive | 284 | inactive |
| C=CCc1ccccc1OCC(O)CN1CCN(C(=O)OCC)CC1 (stereo not given) | inactive | 48.3% | 60.5% | inactive | 194 | inactive |
| O=C(O)c1cn(CCOc2ccccc2Cl)c2ccccc12 | inactive | 99.8% | 110% | inactive | 86 | inactive |
| Cc1c(C(=O)N2CCc3ccccc3C2)oc2ccc(S(=O)(=O)N3CCCCCC3)cc12 | inactive | 56.2% | 76% | inactive | 274 | inactive |
